# According to the supplement of paper PMC8728848:
# The entries come from a sample that favours the strongest signals as a whole.
# B1: Epa1-NP-mutant-E227G (Candida glabrata), Q6VBJ0 (protein)
# chain: MILNPALFLNKCVCIYTTLILLLLTNGGYATSSNDISLASKDPTTFPLGCSPDITTPKKGLSMELYSYDFRKKGSYPCWDAAYLDPNYPRTGYKSHRLLAKVDGVTGNINFYYHATKGCTPQLGHLPASYNYPKPLTMTNFTMLLYGYFRPKVTGFHTFTISADDLLFVNFGAGNAFDCCRRDSSADHFGNYQAYAIWGSKTAKDELTVHLDAGVYYPIRLFYNNRGYDGALSFTFKTESNENTVSDFSEYFFSLDDTEEGCPGLISYDSSCASVKTSKIIGIDYHTETPNENLVPITKTIYHLGIPCTGTTTTPLCGSGFYDPLANKCVTINTSSTSSVTKTTSHTTSKEVSFHSSISSQKTLIPKSIPSPYGPIKSQSIPTEMETSSEISSSEYAFSDVISTPSHSPYTKKHSSLNSSSYTSTVIHSLTSYSISQGIFSTSLSEQNITSKSSTDKFSTATSMSNNITQSSIIISQFSTNNENYTTTSMHTSSDKISTETLNNSISTTTSILFSNSSTILKNNTTIISSDKDTHYHPVNPTIVCSTNKTEIICASITQPSISNSNNHWSSSVLKFNSTTVRSTLPSSAGSNETSINVPFSSSTESNTSTSSTSTSNSKMVRSTLPSSAGSNETSISVPFSSSTESNTSTSSTSTSNSKMVRSTLPSSAGSNETSINVPFSSSTESNTSTSSTSTSNSKTVRSTPFSSAGIIMTSLSQRNNKSASSYASSNSKCYNTADSCRKVHSTPSYLLTSSYTSEGVDYDCSLVSTKLKINDTNCVNNKHTTKSCLKTSVTTTIPTLEIKTARKSSSNTIGLHSYPTSSPNKSISSAPIIGYISSFKTIKTASPSYQTSDLTTITTITSLNNPGSTAVENTHESNDKSRKTSSNDISSKHSVIKETKDAVESSNKSHQTNTLKCSSIIIASSSHNSYESLGGTTLTLTLSKVYSPQNNDTLPFLEISEVNPSRTVLPESSKMMQYLTSTEERNKTARNTIATNIVSISTFHFEGEGNAIRMGYTQLLLMLIGIIVMNIGT
# Key:
# Assay in all cases: glycan array binding signal (z-score within array); higher = stronger binding
# Details in all cases: glycan notation: IUPAC condensed, linker removed; mutation: E227G
# [1] = target: Fuc(a1-2)Gal(b1-3)GalNAc(a1-3)[Fuc(a1-2)]Gal(b1-4)Glc
# Summary of the method: (§1)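 The Consortium for Functional Glycomics database supplied 3228 glycan arrays, of which those lacking an available protein sequence were dropped. The binding signal, a within-array Z-score, was averaged across arrays of the same protein sequence and across linkers. Negative scores can be read as non-binding.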
# [2] = target: Fuc(a1-2)Gal(b1-3)GlcNAc(b1-3)[Gal(b1-4)GlcNAc(b1-6)]Gal(b1-4)Glc
# Summary of the method: as §1
# [3] = target: Fuc(a1-2)Gal(b1-3)[Fuc(a1-4)]GlcNAc(b1-2)Man(a1-3)[Fuc(a1-2)Gal(b1-3)[Fuc(a1-4)]GlcNAc(b1-2)Man(a1-3)]Man(b1-4)GlcNAc(b1-4)GlcNAc
# Summary of the method: as §1
# [4] = target: Fuc(a1-2)Gal(b1-4)Glc
# Summary of the method: as §1
# [5] = target: Fuc(a1-2)Gal(b1-4)GlcNAc(b1-2)Man
# Summary of the method: as §1
# [6] = target: Fuc(a1-2)Gal(b1-4)[Fuc(a1-3)]GlcNAc(b1-2)Man(a1-3)[Fuc(a1-2)Gal(b1-4)[Fuc(a1-3)]GlcNAc(b1-2)Man(a1-6)]Man(b1-4)GlcNAc(b1-4)[Fuc(a1-6)]GlcNAc
# Summary of the method: as §1
# [7] = target: Fuc(a1-2)Gal(b1-4)[Fuc(a1-3)]GlcNAc(b1-3)GalNAc
# Summary of the method: as §1
# [8] = target: Fuc(a1-2)[Gal(a1-3)]Gal
# Summary of the method: as §1
# [9] = target: Fuc(a1-2)[Gal(a1-3)]Gal(b1-4)GlcNAc(b1-2)Man(a1-3)[Fuc(a1-2)[Gal(a1-3)]Gal(b1-4)GlcNAc(b1-2)Man(a1-6)]Man(b1-4)GlcNAc(b1-4)[Fuc(a1-6)]GlcNAc
# Summary of the method: as §1
# [10] = target: Fuc(a1-2)[Gal(a1-3)]Gal(b1-4)GlcNAc(b1-3)[Fuc(a1-2)[Gal(a1-3)]Gal(b1-4)GlcNAc(b1-6)]GalNAc
# Summary of the method: as §1
# [11] = target: Fuc(a1-2)[GalNAc(a1-3)]Gal(b1-3)GalNAc(b1-3)Gal(a1-4)Gal(b1-4)Glc
# Summary of the method: as §1
# [12] = target: Gal(a1-3)Gal(b1-3)GlcNAc(b1-2)Man(a1-3)[Gal(a1-3)Gal(b1-3)GlcNAc(b1-2)Man(a1-6)]Man(b1-4)GlcNAc(b1-4)GlcNAc
# Summary of the method: as §1
# [13] = target: Gal(a1-4)Gal(b1-3)GlcNAc(b1-2)Man(a1-3)[Gal(a1-4)Gal(b1-3)GlcNAc(b1-2)Man(a1-6)]Man(b1-4)GlcNAc(b1-4)GlcNAc
# Summary of the method: as §1
# [14] = target: Gal(b1-2)Gal
# Summary of the method: as §1
# [15] = target: Gal(b1-3)Gal(b1-4)GlcNAc
# Summary of the method: as §1
# [16] = target: Gal(b1-3)GalNAc
# Summary of the method: as §1
# [17] = target: Gal(b1-3)GalNAc(b1-4)Gal(b1-4)Glc
# Summary of the method: as §1
# [18] = target: Gal(b1-3)GlcNAc(b1-2)Man(a1-3)[Gal(b1-3)GlcNAc(b1-2)Man(a1-6)]Man(b1-4)GlcNAc(b1-4)GlcNAc
# Summary of the method: as §1
# [19] = target: Gal(b1-3)GlcNAc(b1-3)GalNAc
# Summary of the method: as §1
# [20] = target: Gal(b1-3)GlcNAc(b1-6)Gal(b1-4)GlcNAc
# Summary of the method: as §1
# [21] = target: Gal(b1-3)GlcNAc6S
# Summary of the method: as §1
# [22] = target: Gal(b1-3)[Fuc(a1-4)]GlcNAc
# Summary of the method: as §1
# [23] = target: Gal(b1-3)[Neu5Ac(a2-6)]GalNAc
# Summary of the method: as §1
# [24] = target: Gal(b1-4)Glc6S
# Summary of the method: as §1
# [25] = target: Gal(b1-4)GlcNAc(b1-2)Man(a1-6)Man(b1-4)GlcNAc(b1-4)GlcNAc
# Summary of the method: as §1
# [26] = target: Gal(b1-4)GlcNAc(b1-3)Gal(b1-4)GlcNAc(b1-2)Man(a1-3)[Gal(b1-4)GlcNAc(b1-3)Gal(b1-4)GlcNAc(b1-2)Man(a1-6)]Man(b1-4)GlcNAc(b1-4)[Fuc(a1-6)]GlcNAc
# Summary of the method: as §1
# [27] = target: Gal(b1-4)GlcNAc(b1-3)Gal(b1-4)GlcNAc(b1-3)Gal(b1-4)GlcNAc(b1-3)Gal(b1-4)GlcNAc(b1-2)Man(a1-3)[Gal(b1-4)GlcNAc(b1-3)Gal(b1-4)GlcNAc(b1-3)Gal(b1-4)GlcNAc(b1-3)Gal(b1-4)GlcNAc(b1-2)Man(a1-6)]Man(b1-4)GlcNAc(b1-4)GlcNAc
# Summary of the method: as §1
# [28] = target: Gal3S6S(b1-4)GlcNAc6S
# Summary of the method: as §1
# [29] = target: Gal6S(b1-3)GlcNAc
# Summary of the method: as §1
# [30] = target: Gal6S(b1-3)GlcNAc6S
# Summary of the method: as §1
# [31] = target: Gal6S(b1-4)Glc6S
# Summary of the method: as §1
# [32] = target: Gal6S(b1-4)GlcNAc6S
# Summary of the method: as §1
# [33] = target: GalNAc(b1-4)GlcNAc(b1-2)Man(a1-3)[GalNAc(b1-4)GlcNAc(b1-2)Man(a1-6)]Man(b1-4)GlcNAc(b1-4)GlcNAc
# Summary of the method: as §1
# [34] = target: GalNAc(b1-6)GalNAc
# Summary of the method: as §1
binder,measurement,setting,value
B1,glycan array binding signal (z-score),[1],-0.144
same,glycan array binding signal (z-score),[2],-0.113
same,glycan array binding signal (z-score),[3],-0.037
same,glycan array binding signal (z-score),[4],-0.104
same,glycan array binding signal (z-score),[5],-0.202
same,glycan array binding signal (z-score),[6],-0.014
same,glycan array binding signal (z-score),[7],0.012
same,glycan array binding signal (z-score),[8],-0.147
same,glycan array binding signal (z-score),[9],-0.133
same,glycan array binding signal (z-score),[10],-0.138
same,glycan array binding signal (z-score),[11],-0.175
same,glycan array binding signal (z-score),[12],0.258
same,glycan array binding signal (z-score),[13],-0.089
same,glycan array binding signal (z-score),[14],-0.17
same,glycan array binding signal (z-score),[15],1.84
same,glycan array binding signal (z-score),[16],1.39
same,glycan array binding signal (z-score),[17],4.13
same,glycan array binding signal (z-score),[18],1.06
same,glycan array binding signal (z-score),[19],-0.236
same,glycan array binding signal (z-score),[20],4.84
same,glycan array binding signal (z-score),[21],2.52
same,glycan array binding signal (z-score),[22],-0.184
same,glycan array binding signal (z-score),[23],1.35
same,glycan array binding signal (z-score),[24],7.04
same,glycan array binding signal (z-score),[25],-0.117
same,glycan array binding signal (z-score),[26],0.016
same,glycan array binding signal (z-score),[27],-0.21
same,glycan array binding signal (z-score),[28],0.516
same,glycan array binding signal (z-score),[29],0.07
same,glycan array binding signal (z-score),[30],3.58
same,glycan array binding signal (z-score),[31],13
same,glycan array binding signal (z-score),[32],12.7
same,glycan array binding signal (z-score),[33],-0.164
same,glycan array binding signal (z-score),[34],-0.146
